The structures appear in SMILES notation. Out of some 110,000 compounds screened, about 80 (0.07%) were called active. The sample as a whole holds a higher share of actives than the screen did. Unmarked numbers belong to inactive results.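 The calls were made as follows: active = inhibition above the mean of the plate negative controls plus 5 SD (cut at about 13% in these data); inactive = the rest.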

Usually inhibition stands for the drop in the measured response relative to a control, in per cent.

The assay is described as follows: inhibitors of macrophage phagocytosis, primary screen, imaging, J774A.1 cells, IgG beads (AID 1029).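 Also: phagocytic index as fraction of beads internalized from green versus red external bead signal; plate controls were DMSO negative control for no effect and cytochalasin-D positive control for full effect.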 The settings on record: J774A.1 macrophage IgG-bead phagocytosis, at 5 µM, stronger effect = higher value.
Consider `Cc1ccc(SCCC(=O)NC(C(C)C)C(C)C)cc1`, for which the inhibition is -6.42%.

As for `COc1cc(/C=C/C(=O)O)cc(S(=O)(=O)Nc2ccccc2SC)c1OC`, the inhibition was -5.74%.

With `O=C(/C=C/c1cccc([N+](=O)[O-])c1)NCCSCc1ccco1`, the inhibition is 6.74%.

As for `Nc1nc(NC(=O)/C=C/c2ccccc2)nn1-c1ccccc1`, the inhibition was -0.41%.

For the compound `O=C(CN1CCSCC1)N/N=C/c1ccc(F)cc1`, the inhibition is -0.8%.

As for `CC(C)(C)C(=O)NC(NC(=S)Nc1ccc(S(N)(=O)=O)cc1)C(Cl)(Cl)Cl` (centres undefined), the inhibition is -10.5%.

`Cc1ccc(N=C2NC(=O)c3cccc([N+](=O)[O-])c32)cc1`: the inhibition is -5.47%.

Regarding `O=C(/C=C\c1ccc2c(c1)OCO2)NC1(C(=O)Nc2ccc3c(c2)OCCO3)CCCCC1`, the inhibition is -2.27%.

As for `COc1ccccc1OCc1ccc(C(=O)N2CCN(C)CC2)o1`, the inhibition was 0.11%.

Regarding `O=C(CN1CCc2ccccc21)NC(c1ccccc1)c1ccccc1`, the inhibition was -5.11%.

For the compound `CCCCN(CC)C(=O)c1ccc2c(c1)OCO2`, the inhibition was 1.32%.

Consider `COc1cc(/C=N/O)ccc1OCc1ccc([N+](=O)[O-])cc1`, for which the inhibition was 0.55%.

Consider `COc1ccc(/C(C)=N/NC(=O)CCC(=O)Nc2ccc(Cl)cc2Cl)c(OC)c1`, for which the inhibition was 0.09%.

On to `O=C(/C=C\c1cn(-c2ccccc2)nc1-c1cccs1)N1CCOCC1`, for which the inhibition was -5.61%.

In the case of `O=C(N/N=C/c1ccc2c(c1)OCO2)c1ccc(Cn2cc([N+](=O)[O-])cn2)o1`, the inhibition is -3.46%.

Take `CCCOC(=O)c1ccc(N2C(=O)c3ccccc3C2=O)cc1`: the inhibition was -13.4%.

For `O=C(NC(=O)N1CCOCC1)c1ccccc1`, the inhibition was -2.51%.

Consider `CC(C)(C)C(=O)N1CCC[C@@]1(CO)C(=O)O`, for which the inhibition was 0.17%.

For `S=C(NCC1COc2ccccc2O1)Nc1ccc(Br)cc1` (centres undefined), the inhibition is -5.67%.

For the compound `COc1ccc(C(=O)COC(=O)c2ccc3ccccc3n2)cc1`, the inhibition is -5.54%.

Take `O=C(c1cncc(Br)c1)N1CCN(c2ccc([N+](=O)[O-])cc2)CC1`: the inhibition is 1%.

Regarding `Cc1cc(Cl)ccc1OCCCC(=O)NCc1ccncc1`, the inhibition was 1.98%.

As for `COC(=O)/C(=C1\Oc2ccc(C(C)(C)C)cc2S1)C(F)(F)F`, the inhibition was 7.86%.

As for `CCOC(=O)CNC(=O)/C=C/c1c(Cl)cccc1Cl`, the inhibition was -2.32%.

With `Cc1ccc(Sc2ccncc2S(N)(=O)=O)cc1`, the inhibition is -3.16%.

In the case of `CCc1ccc(C2C(C#N)=C(N)N(N(C)C)C3=C2C(=O)CCC3)s1` (centres undefined), the inhibition is -3.98%.

In the case of `Cc1ccc(CC(=O)Nc2ccc(OC(F)F)c(Cl)c2)cc1C`, the inhibition was -0.42%.

As to `C/C(=N\NC(=O)Cc1ccc(F)cc1)c1ccc(F)cc1`, the inhibition is -0.05%.

For the compound `COc1cc2c(cc1OC)C(Nc1ccc(S(N)(=O)=O)cc1)=NC(C)(C)C2`, the inhibition was -2.77%.

As for `C=CCn1c(CCNC(=O)c2cccs2)n[nH]c1=S`, the inhibition was -0.81%.

For the compound `Cc1ccc(C(=O)/C=C/Nc2ccc(S(=O)(=O)Nc3onc(C)c3C)cc2)cc1`, the inhibition is 4.08%.

In the case of `Cc1nc2ccccc2nc(C)c1=NOCc1ccc(Cl)cc1Cl`, the inhibition was -8.1%.

With `COC(C(=O)Nc1ccc(C(C)=O)cc1)c1ccccc1` (centres undefined), the inhibition was -7.11%.

On to `CCCCN(CC)C(=S)Nc1ccc2nc3n(c(=O)c2c1)CCCCC3`, for which the inhibition is -7.14%.

In the case of `N=c1n(CCc2ccccc2)c2ccccc2n1Cc1ccccc1F`, the inhibition is -1.86%.

For `CCOC(=O)C1=C(C)NC(=S)NC1c1cccs1` (centres undefined), the inhibition is -4.52%.

In the case of `CO/N=C(\N)c1ccc([N+](=O)[O-])cc1`, the inhibition was -3.92%.

As to `O=C(CN1CCSCC1)N/N=C/c1ccc(F)cc1F`, the inhibition is 117% (active).

Turning to `COCCNc1cc(NCCOC)c([N+](=O)[O-])cc1[N+](=O)[O-]`, the inhibition is -0.9%.

Consider `CCOC(=O)/C(=N\Nc1cc(Cl)ccc1Cl)N1CCN(C)CC1`, for which the inhibition was -4.83%.

Take `CCCCC(=O)Nc1ccc(C(=O)Nc2cc(C(F)(F)F)ccc2Cl)cc1`: the inhibition was -2.66%.

`CCc1ccc(-c2cc(C(=O)NN3CCN(C)CC3)c3ccccc3n2)cc1`: the inhibition was -2.84%.

With `O=C(Nc1ccccc1Cc1ccccc1)c1ccc2c(c1)SC1=NS(=O)(=O)CCN12`, the inhibition was -3.83%.

In the case of `CC(C)(C)C1CCC(=NNC(=O)c2cc(-c3ccccc3)n[nH]2)CC1` (centres undefined), the inhibition was 0.48%.

For `CCCCOc1ccc(NC(=O)[C@@H]2CCCN2C(=O)C2CCN(S(=O)(=O)c3ccc(C)cc3)CC2)cc1`, the inhibition was -3.36%.

Regarding `O=C(N/N=C/c1coc2ccccc2c1=O)c1cc2ccccc2o1`, the inhibition was -4.52%.

Turning to `O=C(CSc1nnc(-c2ccncc2)o1)NCc1ccc(Cl)cc1`, the inhibition is -5.78%.

In the case of `CCC(=O)/C=C1\Sc2ccccc2N1CC`, the inhibition was -1.58%.

For `CC(=O)c1ccc(NC(=S)NC(=O)CC(C)C)cc1`, the inhibition is -4.19%.

Regarding `Cc1ccccc1C1=NC(C(F)(F)F)(C(F)(F)F)c2c(n(-c3ccc(F)cc3)c(=O)[nH]c2=O)N1`, the inhibition is -2.94%.

Take `CC1=C(C)CC(C(=O)NNC(=O)c2csc3c2CCC(C(C)(C)C)C3)C(C(=O)O)C1` (centres undefined): the inhibition was -3.56%.

Consider `COc1ccc(OCc2cn3c(C)cc(C)nc3n2)cc1`, for which the inhibition was -0.34%.

Regarding `C/C(=N\N1CCN(Cc2ccc(C)cc2)CC1)c1ccco1`, the inhibition is -3.06%.

Take `Cc1ccc(-n2[nH]c(C)c(/C=N/NC(=O)c3cccc([N+](=O)[O-])c3)c2=O)cc1C`: the inhibition was -4.72%.

Take `COC(=O)c1ccccc1NC(=S)NC(=O)c1ccccc1F`: the inhibition is -2.31%.

As to `COCCn1c(SCC(=O)Nc2ccc3c(c2)CCC3)nc2ccccc2c1=O`, the inhibition is -6.84%.

For `COc1ccc(/C=C/C(=O)OCC(=O)NCc2cccs2)cc1OC`, the inhibition was -8.33%.

Consider `CCOc1ccc(Oc2nc(C)cc(OC)n2)nn1`, for which the inhibition is -0.15%.

As for `CC(=O)NC(Cc1ccccc1)C(=O)NC1CCN(c2ncccc2[N+](=O)[O-])CC1` (centres undefined), the inhibition is 1.47%.

The values are drawn from PubChem BioAssay AID1029 (Sanford-Burnham Center for Chemical Genomics, 2008).
